# Compounds with a hit are over-represented: about 1.3% of the library has one in this group of screens.
# NCOA1 inh = SRC1 coactivator transcriptional activity inhibitors, primary screen, cell-based, luminescence; Nuclear receptor coactivator 1 (Homo sapiens), Q15788; HEK293 GAL4-SRC1 luciferase reporter; inhibition, % at 3.6 µM; 360,000 compounds, 0.12% hits; AID 588354, 2011;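 active means inhibition above the campaign mean plus 3 SD, with each screening campaign given its own cutoff, cut at about 60% in these data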;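 further: 0% = DMSO treated cells and 100% = gossypol at 36 µM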
# NR5A2 inv ag = LRH-1 (NR5A2) inverse agonists, primary screen, cell-based, luminescence, HEK293T, StAR-luciferase reporter. inhibition, % at 3.6 µM. LRH-1 transfected, 24 h. 360,000 compounds, 0.13% hits. Nuclear receptor subfamily 5 group A member 2 (Homo sapiens), O00482. AID 602396, 2012;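 active means inhibition above the mean inhibition of all tested compounds plus 3 SD, cut at about 73% in these data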;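 further: 0% = DMSO wells and 100% = reporter-only cells lacking LRH-1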
# Gli-Sufu block = Gli-Sufu pathway antagonists, primary screen, luciferase luminescence, Sufu-KO-LIGHT cells, uHTS; Sufu-KO-LIGHT fibroblasts, Gli luciferase reporter luminescence; inhibition, % at 5 µM; 340,000 compounds, 0.74% hits;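 active means inhibition above about 55%, limit read from the data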;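 further: 0% = DMSO-treated cells and 100% = wells with medium but no cells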
# SRC2 inh = inhibition of GAL4-SRC2 driven luciferase reporter, primary screen, SRC2 inhibitor project, cell-based, luminescence | Nuclear receptor coactivator 2 (Homo sapiens), Q15596 | HEK293 GAL4-SRC2 luciferase reporter | inhibition, % at 9 µM | 370,000 compounds, 0.17% hits;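 active means inhibition above the mean inhibition of all tested compounds plus 3 SD, set per campaign, cut at about 52% in these data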;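 further: 0% = DMSO treated cells and 100% = cells given Gossypol at 36 µM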
# Target sequence (Q15596 whole entry, looked up, the tested form may be a part): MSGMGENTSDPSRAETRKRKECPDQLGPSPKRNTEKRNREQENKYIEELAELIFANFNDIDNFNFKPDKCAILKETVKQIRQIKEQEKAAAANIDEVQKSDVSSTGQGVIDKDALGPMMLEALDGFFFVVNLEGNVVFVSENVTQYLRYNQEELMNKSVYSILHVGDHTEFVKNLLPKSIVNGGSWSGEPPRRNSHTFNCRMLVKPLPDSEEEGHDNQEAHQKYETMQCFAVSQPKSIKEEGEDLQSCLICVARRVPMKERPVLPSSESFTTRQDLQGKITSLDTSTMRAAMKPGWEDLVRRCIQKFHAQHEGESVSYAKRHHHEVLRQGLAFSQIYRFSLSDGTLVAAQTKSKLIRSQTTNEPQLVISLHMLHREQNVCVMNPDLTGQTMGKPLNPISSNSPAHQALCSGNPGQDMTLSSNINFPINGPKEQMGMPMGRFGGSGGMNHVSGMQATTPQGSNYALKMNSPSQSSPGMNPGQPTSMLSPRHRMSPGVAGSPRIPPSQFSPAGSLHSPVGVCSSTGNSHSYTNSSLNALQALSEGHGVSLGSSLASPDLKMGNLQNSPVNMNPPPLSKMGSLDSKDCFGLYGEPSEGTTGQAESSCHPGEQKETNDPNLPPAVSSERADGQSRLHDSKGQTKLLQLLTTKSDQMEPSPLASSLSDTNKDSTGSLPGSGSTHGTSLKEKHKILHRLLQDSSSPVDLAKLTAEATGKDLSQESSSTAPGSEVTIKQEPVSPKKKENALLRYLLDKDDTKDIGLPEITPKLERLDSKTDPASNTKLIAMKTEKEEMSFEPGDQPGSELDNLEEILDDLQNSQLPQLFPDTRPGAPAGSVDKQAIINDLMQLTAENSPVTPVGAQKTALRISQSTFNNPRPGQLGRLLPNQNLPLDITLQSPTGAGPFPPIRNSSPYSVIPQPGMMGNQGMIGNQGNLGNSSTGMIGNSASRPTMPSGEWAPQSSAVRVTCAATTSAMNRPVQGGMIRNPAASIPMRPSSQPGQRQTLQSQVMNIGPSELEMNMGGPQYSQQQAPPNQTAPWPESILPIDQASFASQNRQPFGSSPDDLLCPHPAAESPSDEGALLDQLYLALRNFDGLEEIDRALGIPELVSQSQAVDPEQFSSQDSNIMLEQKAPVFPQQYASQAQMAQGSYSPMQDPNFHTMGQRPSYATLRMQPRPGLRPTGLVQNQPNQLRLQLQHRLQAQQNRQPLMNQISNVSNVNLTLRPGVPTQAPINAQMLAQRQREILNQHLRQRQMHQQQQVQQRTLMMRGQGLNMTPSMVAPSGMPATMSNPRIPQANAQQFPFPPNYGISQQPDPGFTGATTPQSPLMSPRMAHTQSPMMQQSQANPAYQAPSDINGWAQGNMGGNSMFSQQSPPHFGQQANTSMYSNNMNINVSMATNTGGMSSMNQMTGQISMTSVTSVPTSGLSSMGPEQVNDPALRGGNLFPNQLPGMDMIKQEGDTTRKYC
# COUP-TFII inh = NR2F2 transcriptional activity inhibitors, primary screen, cell-based, luciferase reporter, HEK293T, luminescence | inhibition, % at 8.6 µM | 370,000 compounds, 0.7% hits | COUP transcription factor 2 (Homo sapiens), P24468 | HEK293T NGFI-A luciferase reporter;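 active means inhibition above a per-plate cutoff, mean inhibition of test wells between control levels plus 3 SD, cut at about 38% in these data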;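 further: cells cotransfected with COUP-TFII expression vector driving the NGFI-A reporter; 0% = median of COUP-TF2 test wells and 100% = reporter-only cells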
# NCOA3 inh = SRC3 coactivator transcriptional activity inhibitors, primary screen, cell-based, luminescence | HEK293 GAL4-SRC3 luciferase reporter | inhibition, % at 3.6 µM | 360,000 compounds, 0.17% hits;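 active means inhibition above a per-campaign cutoff, the mean of all compounds plus 3 SD, cut at about 60% in these data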;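 further: 0% = DMSO-treated cells and 100% = gossypol-treated cells at 36 µM; higher means less SRC3-driven luciferase light from the GAL4 reporter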
# VP16 Luc counter = Gal4-VP16 luciferase reporter inhibitors, counter-screen for COUP-TFII antagonist project, cell-based, luminescence, HEK293 | shares compounds with COUP-TFII inh | inhibition, % at 8.5 µM | 2,500 compounds, 25% hits | AID 687007, 2013; in the data active means inhibition above about 13%
# COUP-TFII conf = NR2F2 transcriptional activity inhibitors, confirmation, cell-based, luciferase reporter, HEK293, triplicate; shares compounds with COUP-TFII inh; HEK293 NGFI-A luciferase reporter, luminescence; inhibition, % at 8.5 µM; 2,500 compounds, 45% hits;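 active means mean inhibition over three repeats above a set limit taken from the earlier primary screen, cut at about 38% in these data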;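 further: 100% = cells given the luciferase reporter alone without the COUP-TF2 vector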
# * hit, by the source's call; nt = no result shown.
SMILES,NCOA1 inh,NR5A2 inv ag,Gli-Sufu block,SRC2 inh,COUP-TFII inh,NCOA3 inh,VP16 Luc counter,COUP-TFII conf
COC(=O)c1ccc(NC(=O)CSc2nc3ccccc3c(=O)[nH]2)cc1,-14,-7,4,9,22,2,nt,nt
COCC(C)n1c(C)cc(C(=O)CSc2nnnn2C2CCCC2)c1C (centres undefined),-2,-3,3,9,41*,7,-82,23
COc1ccc(COC(=O)N/N=C(\C)CC(=O)NCc2ccc(Cl)cc2)cc1,-16,-11,-4,-27,-3,24,nt,nt
C=CCCC1CN(Cc2ccc(OC)cc2)S(=O)(=O)c2c(NCc3cc(OC)c(OC)c(OC)c3)cccc2O1 (centres undefined),nt,nt,nt,-7,43*,nt,0,28
Cc1ccc(-c2cc3c(N=O)c4ccccc4c-3n[nH]2)cc1,69*,42,59*,61*,84*,73*,37*,86*
CCCCCCN1C=CC(=C2C(=O)c3ccccc3C2=O)C=C1,-62,-68,1,-14,-24,-1,nt,nt
COc1cccc(CNc2nc(NCC3CC3)nc3ccsc23)c1,17,24,nt,6,43*,4,-1,20
Cc1cc(NC(=O)COc2ccc(Cl)cc2Cl)n(-c2ccccc2)n1,-40,0,5,24,8,6,nt,nt
CCn1nc(C)cc1C(=O)NC1CCCc2c1cnn2-c1ccc(C)c(C)c1 (centres undefined),5,29,29,4,54*,9,-5,40*
COc1ccccc1OCC(=O)Nc1ccc(NC(=O)COc2ccccc2OC)cc1,-8,14,-7,-6,5,14,nt,nt
CCc1ccc(CCNC(=O)OCCCN2CCC3(CCC(C)CC3)C2=O)cc1 (centres undefined),nt,nt,nt,15,21,nt,nt,nt
CCC(C)(C)c1ccc(OCCCC[n+]2ccccc2)c(C(C)(C)CC)c1,8,44,nt,-25,54*,36,7,16
CC[C@H](CCC(=O)N(c1ccccc1)c1ccccc1)C1CC1,nt,nt,nt,20,3,nt,nt,nt
COc1ccccc1CNc1nc(NCC2CC2)nc2ccsc12,-3,2,nt,16,47*,4,-8,13
COc1ccc(N(C(C)C(=O)N2CCCC2)S(C)(=O)=O)cc1 (centres undefined),5,0,3,11,-8,-12,nt,nt
C#CCN1CC(N(C)CCOC(=O)c2ccc([N+](=O)[O-])cc2)CS1(=O)=O (centres undefined),nt,nt,nt,-10,5,nt,nt,nt
Cn1c(/C=C/c2ccccc2)nc2ccccc2c1=O,-91,-41,24,-26,0,-49,nt,nt
CN1C(=O)C[C@@](C#N)(C(=O)N2CCCC2)[C@H]1c1ccccc1,nt,nt,nt,16,-2,nt,nt,nt
CCOC(=O)[C@@]12CCCC=C1N(CCc1ccc(Cl)cc1)C(=O)[C@H]2CC(=O)NCC1CCCCC1,nt,nt,nt,8,-5,nt,nt,nt
COc1ccc(-c2cnc3c(NC(C)=O)cc(-c4cccc(NS(C)(=O)=O)c4)cn23)cc1OC,-13,18,nt,-3,99*,1,-1,-8
CN(C)c1ccc(C(=O)OCc2ccccc2)cc1,-33,-38,-39,-59,-28,-23,nt,nt
O=C(/C=C/c1ccco1)Nc1nc(-c2ccccc2)cs1,-23,-42,-19,-3,-17,-18,nt,nt
COc1cc(/C=C2/CCCC(C(=O)C(F)(F)F)=C2O)ccc1O,0,0,3,14,20,18,nt,nt
CCN1C(=O)/C(=C\N(C)C)NC1=S,12,-1,-18,16,12,8,nt,nt
CC1CCC2C(=O)N(c3ccc(Cc4ccncc4)cc3)C(=O)C2C1 (centres undefined),-13,31,43,5,45*,21,5,37
SMILES,NCOA1 inh,NR5A2 inv ag,Gli-Sufu block,SRC2 inh,COUP-TFII inh,NCOA3 inh,VP16 Luc counter,COUP-TFII conf
O=C(NC1CCCCC1)c1n[nH]c2c1CCCCC2,25,23,-30,57*,50*,31,-19,37
C=CCN=C1NN=C(c2cc(C)n(CCOC)c2C)CS1,13,-7,58*,70*,86*,28,75*,96*
COc1ccc(-c2noc(CCCC(=O)Nc3ccc(C(N)=O)cc3)n2)cc1,15,5,43,65*,55*,22,39*,13
COc1cccc2c1C(CCCC(=O)O)CCC2 (centres undefined),5,19,1,4,-13,4,nt,nt
CC(=O)c1c(C)[nH]c(C(=O)OCC(=O)Nc2ccc(Cl)c(S(=O)(=O)N(C)C)c2)c1C,10,19,19,14,45*,19,-3,14
CCCC1CCC2(CC1)CCC2OC(=S)NCc1cccc(F)c1 (centres undefined),nt,nt,nt,nt,-10,nt,nt,nt
Cc1cc(-n2c(C)cc(C(=O)CSc3nc(N)cc(=O)[nH]3)c2C)no1,13,11,17,16,6,12,nt,nt
O=C(CCc1nnc(-c2ccc(-c3ccccc3)cc2)o1)NCCc1ccccn1,-29,-21,-16,59*,43*,-9,-15,23
CC(=O)OC[C@]12CC[C@H]3[C@@](C)(CC[C@H]4C(C)(C)CCC[C@]34C)[C@@H]1CC(C1=CC(=O)OC1O)O2 (some centres undefined),80*,103*,nt,80*,82*,85*,93*,105*
Cc1cc(C)nc(SCc2nnc(SCC(N)=O)n2Cc2ccco2)n1,-3,-3,2,-13,39*,19,11,11
O=C(Cc1ccccc1)Nc1scc(-c2ccccc2)c1C(=O)N1CCOCC1,2,-9,3,nt,nt,23,nt,nt
c1ccn(-c2ccc(-c3noc(CCc4ccncc4)n3)cc2)c1,nt,nt,nt,11,51*,nt,-24,20
C[C@@H]1CN(C(=O)OC(C)(C)C)CCN1c1ccc(N2CCN(Cc3ccccc3)[C@@H](C)C2)c(C#N)c1,nt,nt,nt,-4,22,nt,nt,nt

# High-throughput results as filed in PubChem.
